Compound activity (PubChem BioAssay)
This is a sample that favours compounds with a hit; in the whole collection about 4.1% have one here.
PolyA inhibitor: polyadenylation inhibitors in yeast reporter cells, primary screen, luminescence, S. cerevisiae. S. cerevisiae SKY197-pL101 polyadenylation reporter, beta-gal luminescence; efflux-impaired pdr1/pdr3 knockout yeast; score 100 = 6 SD above DMSO. activity score, % at 12 µM. 300,000 compounds, 0.02% hits. AID 1875, 2009;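 active means lowest replicate activity score at least 50, where 100 means six control SD above control mean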;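 further: yeast exposed to compound for 9 h at 30 °C; higher score means more reporter readthrough which indicates perturbed polyadenylation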
hgDAF-12 ag: H. glycines DAF-12 receptor agonists, primary screen, cell-based, luminescence, HEK293, GAL4 fusion, UAS-luciferase; 370,000 compounds, 1.8% hits; HEK293 GAL4-hgDAF12 UAS-luciferase reporter, agonist luminescence; normalized to butyrate control; Nuclear hormone receptor DAF-12 (Heterodera glycines), GAL4 fusion; activation, % at 6.8 µM;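 active means activation above a cutoff set at the mean of all screened compounds plus 3 SD, cut at about 10% in these data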;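 further: 0% = DMSO wells and 100% = sodium butyrate wells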
ssDAF-12 act: S. stercoralis DAF-12 nuclear receptor activators, primary screen, cell-based, luminescence, HEK293, GRIP1 co-expression, lit1-tk-luc; Nuclear hormone receptor DAF-12 (Strongyloides stercoralis); activation, % at 6.8 µM; HEK293 ssDAF-12/GRIP1 lit1-tk-luc reporter; % of 3 µM dafachronic acid response; 370,000 compounds, 1% hits; AID 652126, 2013;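 active means activation above the mean over all tested compounds plus 3 SD, cut at about 0.9% in these data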;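 further: 0% = DMSO-only wells and 100% = 3 µM delta7-dafachronic acid wells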
hcDAF12 agonist: H. contortus DAF-12 nuclear receptor activators, primary screen, cell-based, luminescence, HEK293, lit1-tk-luc reporter; AID 652067, 2013; 370,000 compounds, 1.4% hits; HEK293 hcDAF-12 lit1-tk-luc reporter; 0% DMSO, 100% Δ7-dafachronic acid; activation, % at 6.8 µM;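 active means activation above the mean of all tested compounds plus 3 SD, cut at about 5.5% in these data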;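 further: 100% = response to 3 µM Δ7-dafachronic acid high control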
DAX1 inh-1: DAX1 (NR0B1) inhibitors on StAR promoter, primary screen, cell-based, luminescence, SF-1 (NR5A1), full-length DAX-1; HEK293T StAR-luciferase reporter, SF-1/DAX-1 repression relief; inhibition, % at 6.8 µM; 370,000 compounds, 1.1% hits;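 active means inhibition above the mean over all tested compounds plus 3 SD, cut at about 3.6% in these data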;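 further: 0% = DAX-1 cells with DMSO and 100% = cells lacking DAX-1 with DMSO; higher inhibition means more luminescence from relief of DAX-1 repression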
DAX1 inh-2: DAX1 (NR0B1) inhibitors, primary screen, cell-based, HEK293, Gal4-DAX1, luciferase luminescence | Nuclear receptor subfamily 0 group B member 1 (Homo sapiens), P51843 | HEK293 Gal4-DAX1 luciferase reporter | inhibition, % at 6.75 µM | 340,000 compounds, 0.99% hits | AID 504766, 2011;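 active means inhibition above the mean over all tested compounds plus 3 SD, cut at about 4.2% in these data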;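 further: 0% = DAX1-transfected cells with DMSO and 100% = empty-vector control cells with DMSO; inhibition shows as a rise in luminescence from relieved DAX1 repression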
LXRb hcDAF ctr: LXR agonists, Gal4 luciferase reporter, confirmation, counter-screen for hcDAF-12 agonist project, cell-based, luminescence, HEK293, H. contortus campaign; activation, % at 6.8 µM; AID 743027, 2013; HEK293 Gal4-LXR tk-luc reporter, 24 h; normalized: DMSO 0%, positive control 100%; shares compounds with hcDAF12 agonist; 3,400 tested, under 10 active;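 active means mean percent activation of the reporter above a cutoff set as the average over tested compounds plus their standard deviation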
Target sequence (P55055 whole entry, looked up, the tested form may be a part): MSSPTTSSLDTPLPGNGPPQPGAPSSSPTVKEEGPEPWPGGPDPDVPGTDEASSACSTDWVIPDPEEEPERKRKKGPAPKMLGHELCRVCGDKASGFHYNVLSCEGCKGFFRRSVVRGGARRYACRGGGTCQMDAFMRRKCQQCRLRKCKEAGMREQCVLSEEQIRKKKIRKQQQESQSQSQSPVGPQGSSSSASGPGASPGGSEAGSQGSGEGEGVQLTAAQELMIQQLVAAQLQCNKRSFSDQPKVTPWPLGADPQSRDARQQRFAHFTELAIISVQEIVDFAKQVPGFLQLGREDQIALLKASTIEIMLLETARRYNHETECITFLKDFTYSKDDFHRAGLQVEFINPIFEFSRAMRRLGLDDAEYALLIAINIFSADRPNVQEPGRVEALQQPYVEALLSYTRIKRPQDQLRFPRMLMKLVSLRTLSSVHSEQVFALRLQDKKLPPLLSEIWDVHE
hcDAF12 ag: H. contortus DAF-12 receptor agonists, confirmation, cell-based, luminescence, HEK293, lit1-tk-luc, triplicate. shares compounds with hcDAF12 agonist. HEK293 hcDAF-12 lit1-tk-luc reporter; % of Δ7-dafachronic acid response. activation, % at 6.8 µM. 3,400 compounds, 61% hits. AID 743032, 2013;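 active means mean activation across triplicate tests above the threshold derived from the earlier primary screen, cut at about 5.5% in these data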;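 further: 0% = DMSO only wells and 100% = 3 µM Δ7-dafachronic acid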
Active calls of the source: *; / = no result given.

SMILES	PolyA inhibitor	hgDAF-12 ag	ssDAF-12 act	hcDAF12 agonist	DAX1 inh-1	DAX1 inh-2	LXRb hcDAF ctr	hcDAF12 ag
O=C(Nc1ccc2c(c1)OCO2)c1ccc(Br)o1	1	13*	0	9.0*	3	1	0	5
c1ccc(CNc2ncnc3c2cnn3-c2ccccc2)cc1	-8	7	-2	-1	1	0	/	/
O=C(CSc1nc2cc(Cl)ccc2s1)c1ccco1	-30	3	0	9.7*	2	2	0	3
CN(C)c1cccc2c(S(=O)(=O)NCC3CCN(C(=O)C(=O)c4cccs4)CC3)cccc12	/	-1	-1	-2	-1	/	/	/
COc1ccc(NC(=O)O[C@@H](C)[C@@H]2CN3CCc4c([nH]c5ccc(-c6ccc(OC)cc6)cc45)[C@@H]3C[C@@H]2N(C)C(=O)Nc2ccc(OC)cc2)cc1	/	2	-1	2	-1	-1	/	/
COc1ccc(OCc2cc(C(=O)N3CCC(OC)CC3)no2)c2ccccc12	6	9	1	7.8*	3.8*	3	0	6.4*
COc1ccc(-c2nc3ccccc3s2)cc1O	-20	4	0	12*	2	-5	1	13*
Cc1ccc(C(=O)N/C(=C\c2ccc(-c3ccccc3[N+](=O)[O-])o2)C(=O)NCCCN2CCOCC2)cc1	10	-1	0	7.3*	-5	-1	0	2
COc1ccc(OC)c(C(=O)Nc2c(O)ccc3ccccc23)c1	-2	1	0	7.0*	0	-1	0	6.1*
O=C1CS/C(=N/N=C/c2c[nH]c3ccccc23)N1	-10	1	-1	1	0	/	/	/
Cc1ccsc1/C=N/NC(=O)c1ccccn1	-5	10	0	10*	3	0	1	3
CC1CC(C)CN(C(CCc2ccccc2)C(=O)NC2CCCCC2)C1 (centres undefined)	/	2	-1	1	0	/	/	/
Cc1ccc(CN2CC=CS2(=O)=O)cc1	/	-1	1	-1	-1	/	/	/
CCOC(=O)C1=CCN(S(=O)(=O)c2ccc(F)cc2)C1c1ccccc1 (centres undefined)	/	-1	-2	7.7*	0	/	0	1
COc1ccccc1C(=O)NC(=S)Nc1ccccc1N1CCCC1	11	-2	0	7.1*	-2	2	0	7.6*
COc1ccc2oc(=N)c(C(=O)Nc3ccccc3)cc2c1	/	6	-1	2	2	2	/	/
Cc1c(C(=N)C(C#N)C#N)c(=N)oc2c1ccc1ccccc12	-8	3	1	8.2*	0	0	0	8.1*
CCOc1ccc(C(=O)CSc2nnc(SCc3ccc(Cl)cc3)s2)cc1	/	-1	0	-1	1	/	/	/
COc1ccc(-c2nc3n(c2C)CCC3)cc1	12	1	-1	0	0	2	/	/
Cc1cc2c(nc1C)CCCN2S(=O)(=O)c1c(C)noc1C	/	2	-1	1	0	/	/	/
Nc1cc2c(cc1N)-c1ccccc1C2	/	8	0	6.7*	3.8*	3	0	4
CCN(CC)CCOC(=O)c1ccc(NC(=O)/C=C/c2cccs2)cc1	26	-1	-2	1	0	0	/	/
Cc1ccc(S(=O)(=O)N/N=C\C=C\c2ccccc2)cc1	30	3	-1	6.7*	1	0	0	0
O=C1/C(=C/Nc2ccc3c(c2)OCO3)CCc2ccccc21	-8	9	0	9.4*	1	-3	1	7.5*
O=C(Nc1cccnc1Cl)c1cc2ccccc2o1	42	12*	2.8*	9.3*	3	4.2*	1	5
SMILES	PolyA inhibitor	hgDAF-12 ag	ssDAF-12 act	hcDAF12 agonist	DAX1 inh-1	DAX1 inh-2	LXRb hcDAF ctr	hcDAF12 ag
Cc1cc(NC(=O)COC(=O)c2oc3c(Cl)cccc3c2C)no1	-5	2	0	6.8*	0	3	0	3
C[C@H]1[C@H](NC(=O)c2ccc(Cl)cc2)CC[C@@]23CCCN2C(=O)CCC[C@@H]13	/	-2	-2	0	/	/	/	/
Cc1ccc2[nH]c(=O)c(C(c3nnnn3C3CCCC3)N3CCCc4ccccc43)cc2c1 (centres undefined)	-2	2	0	6.7*	1	0	0	4
CCOc1cccc(-c2nn3c(-c4cccc(C)c4)nnc3s2)c1	/	0	-1	-1	1	/	/	/
O=C1c2cccc3cc([N+](=O)[O-])cc(c23)C(=O)N1CCN1CCCC1	-2	-1	7.1*	44*	-2	2	2	17*
CCNC(=O)Nc1ccc2c(c1)C(=O)N(C)[C@H]1CC[C@@H](CC(=O)NCCN3CCCC3)O[C@@H]1CO2	/	6	0	1	0	/	/	/
Cc1ccc(S(=O)(=O)NN/C(=N/S(=O)(=O)c2ccccc2)c2ccccc2)cc1	19	0	-1	-2	0	0	/	/
Cc1[nH]n(C(N)=S)c(=O)c1N=Nc1ccc(Br)cc1	-9	5	0	7.3*	1	2	1	14*
CC(=O)C1=C(O)C(=O)N(CCc2ccccc2)C1c1ccccc1[N+](=O)[O-] (centres undefined)	-5	3	0	7.3*	0	3	0	1
Cc1[nH]c2ccccc2c1/C=N/Nc1nc(Nc2ccc(F)cc2)nc(N2CCOCC2)n1	-4	3	0	6.8*	1	2	0	2
COc1cccc2c1SCc1ccccc1C2CC(N)=O (centres undefined)	3	0	0	6.8*	1	1	0	3
COc1ccc(NC(=O)NCc2ccc3c(c2)OCO3)cc1	11	2	-1	-3	0	-1	/	/
